# From PubChem BioAssay AID1159580 (chemical genetic matrix, 2015)
# About 2,000 (36%) of roughly 5,500 compounds were called active. Not shown: some 18% with an inconclusive outcome. Some of the results follow. Unmarked numbers belong to inactive results. Rule as the data show it: active = normalized growth mostly below about 0.91 (no sharp cut-off); inconclusive = no clear call, values can overlap the other calls; inactive = mostly above about 0.92.
# Experiment: chemical genetic growth profiling, strain panel (AID 1159580);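 also: tested at 20 µM; growth read once vehicle control cultures reached saturation at 30 °C; 1 = growth at the plate median or of vehicle wells; lower values mean less growth of the strain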
# Settings: growth OD
# [1] = S. cerevisiae deletion strains, locus YAL013W, strain DEP1, stronger effect = lower value
# [2] = S. cerevisiae deletion strains, locus YBR229C, strain ROT2, stronger effect = lower value
# [3] = S. cerevisiae deletion strains, locus YCL061C, strain MRC1, stronger effect = lower value
# [4] = S. cerevisiae deletion strains, locus YDL101C, strain DUN1, stronger effect = lower value
# [5] = S. cerevisiae deletion strains, locus YDR150W, strain NUM1, stronger effect = lower value
# [6] = S. cerevisiae deletion strains, locus YEL061C, strain CIN8, stronger effect = lower value
# [7] = S. cerevisiae deletion strains, locus YGR078C, strain PAC10, stronger effect = lower value
# [8] = S. cerevisiae deletion strains, locus YHR030C, strain SLT2, stronger effect = lower value
# [9] = S. cerevisiae deletion strains, locus YHR087W, strain rtc3, stronger effect = lower value
# [10] = S. cerevisiae deletion strains, locus YJR043C, strain POL32, stronger effect = lower value
# [11] = S. cerevisiae deletion strains, locus YJR075W, strain HOC1, stronger effect = lower value
# [12] = S. cerevisiae deletion strains, locus YKL190W, strain CNB1, stronger effect = lower value
# [13] = S. cerevisiae deletion strains, locus YLR039C, strain RIC1, stronger effect = lower value
# [14] = S. cerevisiae deletion strains, locus YLR058C, strain SHM2 (second series), stronger effect = lower value
# [15] = S. cerevisiae deletion strains, locus YLR085C, strain ARP6, stronger effect = lower value
# [16] = S. cerevisiae deletion strains, locus YLR262C, strain YPT6, stronger effect = lower value
# [17] = S. cerevisiae deletion strains, locus YML094W, strain GIM5, stronger effect = lower value
# [18] = S. cerevisiae deletion strains, locus YMR219W, strain ESC1, stronger effect = lower value
# [19] = S. cerevisiae deletion strains, locus YMR263W, strain SAP30, stronger effect = lower value
# [20] = S. cerevisiae deletion strains, locus YNL153C, strain GIM3, stronger effect = lower value
# [21] = S. cerevisiae deletion strains, locus YNL298W, strain CLA4 (second series), stronger effect = lower value
# [22] = S. cerevisiae deletion strains, locus YNL322C, strain KRE1, stronger effect = lower value
# [23] = S. cerevisiae deletion strains, locus YNR030W, strain Alg12, stronger effect = lower value
# [24] = S. cerevisiae deletion strains, locus YOL006C, strain TOP1, stronger effect = lower value
# [25] = S. cerevisiae deletion strains, locus YPL055C, strain LGE1, stronger effect = lower value
# [26] = S. cerevisiae deletion strains, locus YPL241C, strain CIN2, stronger effect = lower value
# [27] = S. cerevisiae deletion strains, locus YPR135W, strain CTF4, stronger effect = lower value
# [28] = S. cerevisiae strains, strain wild type, stronger effect = lower value
structure (smiles),measurement,setting,value
CCOC(=O)C(=CNc1cccc(C#N)c1)C(=O)OCC,normalized growth,[1],1.01
same,normalized growth,[2],0.987
same,normalized growth,[3],1
same,normalized growth,[4],1
same,normalized growth,"S. cerevisiae deletion strains, locus YDL134C, strain PPH21, stronger effect = lower value",0.994
same,normalized growth,[5],0.992
same,normalized growth,[6],0.957
same,normalized growth,[7],1.01
same,normalized growth,[8],0.942
same,normalized growth,[9],0.973
same,normalized growth,[10],1.02
same,normalized growth,[11],0.981
same,normalized growth,[12],0.98
same,normalized growth,[13],0.988
same,normalized growth,[14],0.995
same,normalized growth,[15],0.977
same,normalized growth,[16],0.962
same,normalized growth,[17],0.963
same,normalized growth,[18],0.997
same,normalized growth,[19],1.01
same,normalized growth,"S. cerevisiae deletion strains, locus YNL128W, strain TEP1, stronger effect = lower value",1.01
same,normalized growth,[20],1.01
same,normalized growth,[21],0.999
same,normalized growth,[22],0.997
same,normalized growth,[23],1.03
same,normalized growth,[24],0.91
same,normalized growth,[25],0.934
same,normalized growth,[26],1.01
same,normalized growth,[27],1.03
same,normalized growth,[28],0.994
CCOC(=O)C(=CNc1ccccc1N1CCOCC1)C(=O)OCC,normalized growth,[1],0.96
same,normalized growth,[2],0.989
same,normalized growth,[3],0.978
same,normalized growth,[4],0.958
same,normalized growth,[5],0.939
same,normalized growth,[6],1
same,normalized growth,[7],0.963
same,normalized growth,"S. cerevisiae deletion strains, locus YGR229C, strain SMI1, stronger effect = lower value",0.978
same,normalized growth,[8],0.759
same,normalized growth,[9],0.999
same,normalized growth,"S. cerevisiae deletion strains, locus YJL187C, strain SWE1, stronger effect = lower value",0.979
same,normalized growth,[10],0.967
same,normalized growth,[11],0.991
same,normalized growth,[12],0.955
same,normalized growth,[13],0.9
same,normalized growth,[14],0.971
same,normalized growth,[15],0.722 (active)
same,normalized growth,[16],0.915
same,normalized growth,[17],0.958
same,normalized growth,[18],0.981
same,normalized growth,[19],0.968
same,normalized growth,[20],0.986
same,normalized growth,[21],0.916
same,normalized growth,[22],0.975
same,normalized growth,[23],0.937
same,normalized growth,[24],0.825
same,normalized growth,[25],0.987
same,normalized growth,[26],0.938
same,normalized growth,[27],0.52 (active)
CCOC(=O)C(=CNNC(=O)c1ccccc1-n1cccc1)C(=O)OCC,normalized growth,[1],0.993
same,normalized growth,[2],1.01
same,normalized growth,[3],1.01
same,normalized growth,[4],1.03
same,normalized growth,[5],1.01
same,normalized growth,[6],0.955
same,normalized growth,[7],1.01
same,normalized growth,[8],1.01
same,normalized growth,[9],0.974
same,normalized growth,[10],1.01
same,normalized growth,[11],1.01
same,normalized growth,[14],0.994
same,normalized growth,[15],0.996
same,normalized growth,[16],0.912
same,normalized growth,[17],0.997
same,normalized growth,[18],1.01
same,normalized growth,[19],1
same,normalized growth,[20],0.999
same,normalized growth,[21],1.01
same,normalized growth,[22],0.981
same,normalized growth,[23],1.02
same,normalized growth,[24],0.986
same,normalized growth,[25],0.975
same,normalized growth,[26],1.04
same,normalized growth,[27],1.04
same,normalized growth,[28],0.935
